Where a name gives a salt, the structure may show the parent alone. ± gives the standard deviation or the standard deviation of the averaged measurements.
Assays:
Settings in all cases: 25 µM; exposure: 24-48 hpf
[1] = test system: Danio rerio Tg(wt1b:EGFP) embryo, pronephros; experiment: glomerular separation, fold change vs DMSO control; higher = glomeruli further apart (abnormal)
Method in brief: (§1)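 Every feature is expressed as a fold change relative to the averaged DMSO-treated embryos of the same day. The exposure ran from 24 to 48 hpf at 28.5°C, with dechorionated Tg(wt1b:EGFP) zebrafish embryos in HEPES-buffered E3 containing 0.003% PTU, 0.5% DMSO and 25 μM compound. Dorsal pronephros images taken in agarose-filled 96-well plates were reduced to maximum projections, on which 16 reference points were set by hand in Fiji for a macro to compute distances and angles. Values more than 2 SD from the feature mean were not used.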

[2] = test system: Danio rerio Tg(wt1b:EGFP) embryo, pronephros; experiment: glomerular width (mean of left and right), fold change vs DMSO control; higher = wider glomerulus
Method in brief: as §1

[3] = test system: Danio rerio Tg(wt1b:EGFP) embryo, pronephros; experiment: fraction of imaged embryos annotated as normal kidney; higher = less nephrotoxic; extreme values may be limits of the assay
Method in brief: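 Tricaine-anaesthetised Tg(wt1b:EGFP) zebrafish larvae were oriented dorsally in agarose-filled 96-well plates, and their pronephroi were recorded by widefield fluorescence at 470 nm in 10 z-slices. Before this, the dechorionated embryos had been exposed in 12-well plates to 25 μM compound in 0.5% DMSO and 5 mM HEPES-buffered E3 with 0.003% PTU, from 24 to 48 hpf at 28.5°C. Maximum projections were annotated manually for each embryo, and the read-out is the fraction per treatment classed as normal kidney.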

[4] = test system: Danio rerio Tg(wt1b:EGFP) embryo, pronephros; experiment: pronephric angle neck segment to proximal convoluted tubule (mean of left and right), fold change vs DMSO control; higher = larger pronephric angle
Method in brief: as §1

Compound | glomerular separation [1] | glomerular width [2] | fraction of imaged embryos annotated as normal kidney [3] | pronephric angle neck segment [4]
CCN1CCN(c2cc3c(cc2F)c(=O)c(C(=O)O)cn3C2CC2)CC1 [Enrofloxacin] | 0.888 ± 0.34 | 1.07 ± 0.12 | 0.917 | 1.01 ± 0.037
CCOC(=O)NNc1nncc2ccccc12 [Todralazine hydrochloride] | 0.937 ± 0.25 | 0.993 ± 0.06 | 0.917 | 0.963 ± 0.031
COc1cc2ncnc(Nc3ccc(F)c(Cl)c3)c2cc1OCCCN1CCOCC1 [Gefitinib] | 1.29 ± 0.64 | 0.981 ± 0.034 | 1 | 1.02 ± 0.024
c1ccc(-c2ccc(C(c3ccccc3)n3ccnc3)cc2)cc1 (stereo unspecified) [Bifonazole] | 1.24 ± 0.55 | 0.786 ± 0.019 | 0.417 | 1.22 ± 0.14
CCOc1ccc(Cc2nccc3cc(OCC)c(OCC)cc23)cc1OCC [Ethaverine hydrochloride] | 0.975 ± 0.28 | 1.1 ± 0.081 | 0.583 | 0.989 ± 0.061
CCC1=C(C)CN(C(=O)NCCc2ccc(S(=O)(=O)NC(=O)N[C@H]3CC[C@H](C)CC3)cc2)C1=O [Glimepiride] | 0.872 ± 0.29 | 1.02 ± 0.06 | 0.917 | 1 ± 0.03
CN(C)CCCN1c2ccccc2Sc2ccc(C(F)(F)F)cc21 [Triflupromazine hydrochloride] | 0.863 ± 0.37 | 1.033 ± 0.0067 |  | 0.954 ± 0.014
CC(C[N+](C)(C)C)OC(N)=O (stereo unspecified) [Bethanechol chloride] | 0.946 ± 0.32 | 1.023 ± 0.0027 | 0.833 | 0.998 ± 0.024
CS(=O)(=O)Nc1ccc([N+](=O)[O-])cc1Oc1ccccc1 [Nimesulide] | 3.39 ± 1.9 | 0.837 ± 0.056 | 0 | 1.38 ± 0.071
CCC(C)(C)C(=O)O[C@H]1C[C@@H](C)C=C2C=C[C@H](C)[C@H](CC[C@@H]3C[C@@H](O)CC(=O)O3)[C@H]21 [Simvastatin] | 4.7 ± 1.8 | 0.658 ± 0.034 |  | 1.8 ± 0.065
CC[C@@H](CO)NCCN[C@@H](CC)CO [Ethambutol dihydrochloride] | 1.28 ± 0.4 | 0.965 ± 0.028 | 0.75 | 1.02 ± 0.076
CC(=O)Oc1ccccc1C(=O)Oc1ccccc1C(=O)O [Acetylsalicylsalicylic acid] | 1.33 ± 0.59 | 0.971 ± 0.085 | 0.833 | 1.017 ± 0.0041
CC(C(=O)O)c1cccc(C(=O)c2ccccc2)c1 (stereo unspecified) [Ketoprofen] | 1.58 ± 0.77 | 0.83 ± 0.037 |  | 1.1 ± 0.028
CCCc1nc(C)c2c(=O)nc(-c3cc(S(=O)(=O)N4CCN(CC)CC4)ccc3OCC)[nH]n12 [Vardenafil] | 1.24 ± 0.46 | 1.02 ± 0.021 | 0.667 | 0.981 ± 0.041
CCOC(=O)N1CCC(=C2c3ccc(Cl)cc3CCc3cccnc32)CC1 [Loratadine] | 1.4 ± 0.98 | 0.989 ± 0.055 |  | 1.1 ± 0.021
COC(=O)N/N=C/c1c[n+]([O-])c2ccccc2[n+]1[O-] [Carbadox] | 1.17 ± 0.61 | 0.931 ± 0.063 | 0.833 | 1.13 ± 0.11
Cn1c([N+](=O)[O-])cnc1COC(N)=O [Ronidazole] | 0.869 ± 0.18 | 0.99 ± 0.011 | 0.75 | 1.02 ± 0.016
c1ccc2c(c1)CCCC2C1=NCCN1 (stereo unspecified) [Tetrahydrozoline hydrochloride] | 0.793 ± 0.31 | 1.06 ± 0.027 | 1 | 0.98 ± 0.042
COc1ccc(CCN(C)CCCC(C#N)(c2ccc(OC)c(OC)c2)C(C)C)cc1OC (stereo unspecified) [Verapamil hydrochloride] | 1.1 ± 0.41 | 0.995 ± 0.019 |  | 1.075 ± 0.0043
CC1Cc2ccccc2N1NC(=O)c1ccc(Cl)c(S(N)(=O)=O)c1 (stereo unspecified) [Indapamide] | 1.2 ± 0.88 | 0.904 ± 0.058 | 0.909 | 0.988 ± 0.041
N[C@@H](Cc1cc(I)c(Oc2ccc(O)c(I)c2)c(I)c1)C(=O)O [Liothyronine] | 0.912 ± 0.45 | 0.9338 ± 0.0093 |  | 1.01 ± 0.018
CCOC(=O)C(C)(C)Oc1ccc(Cl)cc1 [Clofibrate] | 2.62 ± 1.7 | 0.608 ± 0.044 | 0 | 1.66 ± 0.033
CC[C@H]1OC(=O)[C@H](C)[C@@H](O[C@H]2C[C@@](C)(OC)[C@@H](O)[C@H](C)O2)[C@H](C)[C@@H](O[C@@H]2O[C@H](C)C[C@H](N(C)C)[C@H]2O)[C@](C)(O)C[C@@H](C)/C(=N\OCOCCOC)[C@H](C)[C@@H](O)[C@]1(C)O [Roxithromycin] | 0.811 ± 0.45 | 1 ± 0.014 | 0.75 | 1.02 ± 0.03
Nc1nc(NC2CC2)c2ncn([C@H]3C=C[C@@H](CO)C3)c2n1 [Abacavir Sulfate] | 0.958 ± 0.35 | 1.05 ± 0.052 | 0.9 | 1.04 ± 0.034
CC(C)c1ccc2oc3nc(N)c(C(=O)O)cc3c(=O)c2c1 [Amlexanox] | 1.84 ± 0.69 | 1.04 ± 0.036 |  | 0.955 ± 0.017
CN(C)CCOC(c1ccccc1)c1ccccc1 [Diphenhydramine hydrochloride] | 0.907 ± 0.28 | 1.03 ± 0.0021 | 0.75 | 0.942 ± 0.016
CN(C)CCN(Cc1ccccc1)c1ccccn1 [Tripelennamine hydrochloride] | 0.843 ± 0.37 | 0.982 ± 0.054 | 1 | 1.1 ± 0.083
